# The list is not random: actives were taken first. Their share in the collection is about 3.1%.
# Tb PFK inh – inhibitors of T. brucei phosphofructokinase | T. brucei PFK, ADP-Glo luminescence | actives 0.17% (n = 330,000) | Potency, µM (doses to about 57.5 µM), hits mostly inhibitors | AID 485367 | O15648; further: nearly all actives have a fitted effect of over 60% in size
#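 Luminescent ADP detection (ADP-Glo, two-step: ATP depletion then ADP-to-ATP conversion for luciferase) reported PFK activity after 45 min room-temperature reaction of 1.25 nM enzyme with 0.5 mM F6P and 0.1 mM ATP at pH 8.0.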
# VDR inh – blocks the human vitamin D receptor. P11473. VDR-SRC2-3 peptide fluorescence polarization, 2 h. Potency, µM, hits mostly inhibitors. actives 0.93% (n = 400,000)
#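 Signal is fluorescence polarization, reporting how far test compounds block the interaction of VDR with the SRC2-3 coregulator peptide after a 2 h room-temperature incubation.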
# TDP1 block – blocks human tyrosyl-DNA phosphodiesterase 1; recombinant TDP1, AlphaScreen DNA substrate cleavage; Potency, µM (top dose mostly 130 µM), usual class: inhibitors; actives 0.28% (n = 350,000); AID 485290; Q9NUW8; further: nearly all actives have a fitted effect of over 40% in size
#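 E. coli-derived human Tdp1, 1 nM final. Cpd preinc 15 min RT; substrate 15 nM final, 5 min RT; AS bead mix 10 ug/ml final, 10 min RT. Signal loss = tyrosine-FITC cleavage. No-enzyme wells = max signal.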
# ASM inhibitor – blocks human secretory acid sphingomyelinase; P17405; placental ASM, HMU-PC fluorogenic substrate, 60 min; Potency, µM (doses to about 57.5 µM), hits mostly inhibitors; actives 0.006% (n = 340,000); AID 504937
#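 qHTS format. ASM enzyme prepared from human placenta hydrolyses the fluorogenic substrate HMU-PC0 (9 uM final) over 60 min at 37 °C after a 10 min compound preincubation.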
# PLK1 PBD block – PLK1 (human) polo-box domain binding inhibition; P53350; Plk1 PBD binding of FITC phosphopeptide, fluorescence polarization; Potency, µM, actives largely listed as inhibitors; actives 2.8% (n = 360,000); further: series mostly up to about 57 µM; nearly all actives have a fitted effect of over 65% in size
# Target sequence (P53350 whole entry, looked up, the tested form may be a part): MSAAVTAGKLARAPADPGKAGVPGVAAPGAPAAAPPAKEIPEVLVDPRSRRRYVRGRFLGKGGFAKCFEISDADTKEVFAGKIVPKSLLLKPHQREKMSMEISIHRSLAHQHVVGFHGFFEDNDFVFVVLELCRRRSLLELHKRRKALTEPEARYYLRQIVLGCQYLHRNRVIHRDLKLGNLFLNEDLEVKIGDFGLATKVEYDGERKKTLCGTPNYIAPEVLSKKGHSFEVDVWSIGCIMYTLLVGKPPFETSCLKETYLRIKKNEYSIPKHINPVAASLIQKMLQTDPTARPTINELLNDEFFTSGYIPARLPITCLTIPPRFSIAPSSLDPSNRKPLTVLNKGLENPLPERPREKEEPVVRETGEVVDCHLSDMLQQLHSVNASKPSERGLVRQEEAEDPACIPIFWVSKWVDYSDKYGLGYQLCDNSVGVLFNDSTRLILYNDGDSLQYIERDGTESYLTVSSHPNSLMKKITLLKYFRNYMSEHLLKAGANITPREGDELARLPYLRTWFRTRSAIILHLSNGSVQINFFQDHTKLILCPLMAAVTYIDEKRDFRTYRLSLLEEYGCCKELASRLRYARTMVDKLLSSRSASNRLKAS
# Pin1 inhibitor – human Pin1 inhibition. AID 504891. Pin1 FP peptide displacement, HiFluor488, 10 min. Potency, µM (top dose mostly 115 µM), hits mostly inhibitors. Q13526. actives 0.009% (n = 390,000); active means well fitted inhibition curve with a large enough effect in the polarisation, with a control signal flat, not every such curve was filed as active; inconclusive means small, poorly fitted or top-dose-only effect, or effect the other way, or a change in a side signal; inactive means no such curve, though single readings can be large or run the other way; the % refers to the polarisation
# Numbers stand for hits; . = inactive; ? = inconclusive; / = no result shown; [ ] = another dose, or the depositor's remark. Unless noted, the call rests on the fitted dose curve; in most records, active means well fitted curve in the direction sought with a large enough effect; inconclusive means small, poorly fitted or top-dose-only effect, or another doubt; inactive means no such curve, though single readings can be large; an effect the other way counts as inactive or inconclusive.
SMILES,Tb PFK inh,VDR inh,TDP1 block,ASM inhibitor,PLK1 PBD block,Pin1 inhibitor
COc1ccc(NC(=O)Cc2ccccc2)cn1,.,.,.,.,?,?
Cc1cccc(NCCC(=O)c2ccc(Br)cc2)c1,.[0.46 µM],.,.,.,.,.
O=C(O)c1cc([N+](=O)[O-])ccc1NCc1ccccc1Cl,.,.,.,.,23.8µM,.
COc1ccc(-c2nc3ccccc3nc2-c2ccccc2)cc1,.,?,/,.,21.2µM,.
O=S(=O)(c1ccc(Cl)cc1)N1CCN(c2nc(-c3ccc(F)cc3)nc3cc(Cl)ccc23)CC1,/,.,.,/,/,.
COc1cc(C(=O)O[C@@H]2CC3CC[C@]2(C)C3(C)C)ccc1O,/,.,.,/,/,/
N/C(=C\C(=O)c1cc(Cl)ccc1O)C(Cl)(Cl)Cl,.,?,.,.,6.7µM,.
Cn1c(N)c(C(=O)Nc2ccc3ccccc3c2)sc1=S,.,.,.,.,?,.
O=C(NC(NC(=S)Nc1ccc(F)c([N+](=O)[O-])c1)C(Cl)(Cl)Cl)C(c1ccccc1)c1ccccc1 (stereo unspecified),/,.,.,/,/,/
Oc1ccc(COCc2ccc(F)cc2)c2cccnc12,.,/,/,/,/,/
Nc1nc(N)c2ncc(C(=O)CCc3ccccc3)nc2n1,.,?,.,.,4.7µM,?
Cc1ccc(S(=O)(=O)c2nc(S(=O)(=O)c3ccc(C)cc3)c(NCCCOC(C)C)s2)cc1,/,.,.,/,/,.
O=C(O)c1cccc(N2C(=O)c3cccc4c(Cl)ccc(c34)C2=O)c1,.,.,.,.,.,.
C=Cc1ccccc1Cl,/,/,.,/,/,/
Cc1nn(CCC(=O)NCc2cccc(Br)c2)c(=O)c2nn(-c3ccccc3)c(C)c12,/,.,.,/,/,.
Cc1ccc(S(=O)(=O)N(CC(=O)Nc2ccccc2C(=O)O)c2ccccc2C)cc1,.,.,.,.,.,.
CN(C)c1ccc(C=C2C(=O)OC(C)(C)OC2=O)cc1,.,.,.,.,?,.
CN(C)c1ccc(C2Nc3cccc4cccc(c34)N2)cc1,.,.,/,.,.,.
Cc1cc(NC(=O)CSc2nccn2-c2cccc(F)c2)no1,.,.,.,.,.,.
CN(C)/C=N/c1nc2nccc(-c3ccc(Cl)cc3)n2n1,.,.,.,.,.,.
CCOC(=O)C1=C(C)C(c2ccc(OC)cc2)NC(=S)N1 (stereo unspecified),.,28µM,.,.,6µM,.
CC(=O)c1cccc(NC(=O)CC(c2ccc(C)cc2)N2Cc3ccccc3C2=O)c1 (stereo unspecified),/,.,.,/,/,.
Nc1c(C(=O)O)sc2nc(-c3ccc(F)cc3)cc(-c3ccccc3)c12,.,.,.,.,30µM,.
N#Cc1nc(NC2CCCC2)c2ncn(-c3cc(F)cc(F)c3)c2n1,/,/,.,/,/,.
COc1ccc(Br)cc1CNc1ccc(O)cc1,.,25µM,.,.,30µM,?
SMILES,Tb PFK inh,VDR inh,TDP1 block,ASM inhibitor,PLK1 PBD block,Pin1 inhibitor
COc1ccc(C2C(C(=O)Nc3cc(C)on3)c3ccccc3C(=O)N2C)cc1OC (stereo unspecified),.,.,.,.,.,.
COc1ccc(CN2C(=O)/C(=C/c3ccncc3)SC2=S)cc1,.,50µM,.,.,?,.
O=C(Cn1cc(CN(Cc2ccccc2)Cc2ccccc2)nn1)Nc1cc(C(F)(F)F)ccc1Cl,/,/,.,/,/,.
CN(C)S(=O)(=O)c1ccc(C(=O)NCCSc2c(-c3ccc(Br)cc3)[nH]c3ccccc23)cc1,/,.,.,/,/,.
CCOC(=O)c1c(C)[nH]c(C(=O)/C(C#N)=C/c2ccc(OC(F)F)c(OC)c2)c1C,.,?,.,?,4.7µM,?
O=C(CCCCC(=O)Sc1ccccc1)Sc1ccccc1,/,79.4µM,/,.,?,.
COc1ccc2c(c1)CCCC(Br)C2=O (stereo unspecified),/,?,/,.,11µM,?
COc1ccc(C(=O)N=c2nc(-c3ccccc3)n(-c3ccccc3)s2)cc1,/,.,/,/,/,.
CCOC(=O)c1cc(CC)sc1NC(=O)c1cc(OCC)c(OCC)c(OCC)c1,.,?,.,.,26.7µM,.
O=C(O)c1cccc(NC(=O)c2cn(-c3ccccc3)nc2-c2ccncc2)c1,.,.,.,.,23.8µM,.
COCCN(C(=O)COC(=O)/C=C/c1ccco1)c1c(N)n(Cc2ccccc2)c(=O)[nH]c1=O,.,.,25µM,.,.,.
O=S(=O)(N/N=C/c1ccc2c(c1)OCCO2)c1ccc(Cl)cc1,.[0.46 µM],.,.,.,.,.
O=C(Nc1nnc(Cc2ccccc2)s1)C1CCN(C(=O)c2cccs2)CC1,/,.,/,/,/,.
Cc1noc(C)c1-c1nc(N(C)Cc2ccco2)c2ccccc2n1,/,28.2µM,/,/,/,/
O=C(O)/C=C/C(=O)N1CCN(c2ccc(F)cc2)CC1,.,.,.,.,19µM,.
COc1cc([C@@H]2c3cc4c(cc3[C@H](O)[C@H]3COC(=O)[C@@H]23)OCO4)cc(OC)c1OC,/,.,.,/,/,.
Cc1ccc(S(=O)(=O)N2CCOCC2)cc1NC(=O)COC(=O)/C=C/c1ccco1,.,.,28µM,.,.,.
Fc1cccc(NC(=S)NNc2ccccc2)c1,.,39.8µM,/,.,?,.
CCc1ccc(N2C(=O)C3CCCN3C2=S)cc1 (stereo unspecified),.,.,/,.,12µM,.
CCN(CC)c1nn2c(=O)c(C(=O)NCc3cccc(C)c3)cnc2s1,/,.,.,/,/,.
CN1C(=O)Cc2cc(S(=O)(=O)NCc3ccc(Cl)cc3)ccc21,/,.,.,/,/,.
COc1ccccc1N1C(=O)CC(Sc2nc(C)cc(C)n2)C1=O (stereo unspecified),.,.,.,.,.,.
O=C(Cn1c(=O)n(Cc2ccc(C(=O)NCc3ccc4c(c3)OCO4)cc2)c(=O)c2ccccc21)Nc1ccc(F)cc1F,/,.,25µM,/,/,?
O=[N+]([O-])c1cc(Br)c(Nc2ccccc2)c([N+](=O)[O-])c1,.,?,/,.,30µM,.
COc1ccc(NC(=S)NC(NC(C)=O)C(Cl)(Cl)Cl)c([N+](=O)[O-])c1 (stereo unspecified),.,.,.,.,23.8µM,.
Clc1ccc(C2=Nn3c(Cn4nnc5ccccc54)nnc3SC2)cc1,.,79.4µM,.,.,8.44µM,.
CCN(CC(=O)NCc1ccc(F)cc1)C(=O)/C=C/c1cccs1,.,.,.,.,26.7µM,.
Cc1ccc(NC(=O)CN(C)C(=O)c2ccc(C(F)(F)F)cc2)cc1,.,.,.,.,.,.
COc1cccc(-c2nc3ccccc3c(=O)o2)c1,.,.,.,.,.,.
